From ChEMBL document CHEMBL2218924, “A broad activity screen in support of a chemogenomic map for kinase signalling research and drug discovery” (Biochem J, 2013)

Legend:
[1] = biological target: T1, Ephrin type-A receptor 3 (Homo sapiens) (UniProt P29320); conditions: at 10 µM
T1 sequence (whole entry): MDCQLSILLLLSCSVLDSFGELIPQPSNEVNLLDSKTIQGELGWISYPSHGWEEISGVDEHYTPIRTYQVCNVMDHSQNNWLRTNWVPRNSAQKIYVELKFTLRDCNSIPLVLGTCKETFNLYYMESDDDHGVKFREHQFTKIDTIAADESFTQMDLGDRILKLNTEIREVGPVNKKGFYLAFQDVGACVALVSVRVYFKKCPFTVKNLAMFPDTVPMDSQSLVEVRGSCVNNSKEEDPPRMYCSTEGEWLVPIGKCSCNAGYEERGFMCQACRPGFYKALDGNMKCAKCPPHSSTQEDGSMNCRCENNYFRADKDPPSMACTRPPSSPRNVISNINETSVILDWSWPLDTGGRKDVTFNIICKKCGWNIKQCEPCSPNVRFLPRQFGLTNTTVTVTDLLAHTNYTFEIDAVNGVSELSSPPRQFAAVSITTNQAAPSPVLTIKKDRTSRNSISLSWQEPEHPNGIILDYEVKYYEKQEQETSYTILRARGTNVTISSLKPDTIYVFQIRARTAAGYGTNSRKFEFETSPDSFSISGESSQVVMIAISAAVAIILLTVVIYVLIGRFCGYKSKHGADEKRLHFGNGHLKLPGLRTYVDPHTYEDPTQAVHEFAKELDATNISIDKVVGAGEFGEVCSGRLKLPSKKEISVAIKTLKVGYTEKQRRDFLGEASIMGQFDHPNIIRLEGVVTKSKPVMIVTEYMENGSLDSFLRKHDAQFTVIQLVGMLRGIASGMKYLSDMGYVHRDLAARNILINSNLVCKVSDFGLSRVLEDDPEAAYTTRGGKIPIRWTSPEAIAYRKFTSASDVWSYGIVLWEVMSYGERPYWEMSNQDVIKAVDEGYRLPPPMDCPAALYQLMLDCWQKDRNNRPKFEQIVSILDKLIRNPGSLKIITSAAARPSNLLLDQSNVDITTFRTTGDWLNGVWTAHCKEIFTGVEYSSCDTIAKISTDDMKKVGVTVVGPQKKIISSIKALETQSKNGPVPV

[2] = biological target: Ephrin type-A receptor 5 (Homo sapiens) (UniProt P54756); conditions: at 10 µM
Sequence of Ephrin type-A receptor 5 (Homo sapiens) (P54756 whole entry): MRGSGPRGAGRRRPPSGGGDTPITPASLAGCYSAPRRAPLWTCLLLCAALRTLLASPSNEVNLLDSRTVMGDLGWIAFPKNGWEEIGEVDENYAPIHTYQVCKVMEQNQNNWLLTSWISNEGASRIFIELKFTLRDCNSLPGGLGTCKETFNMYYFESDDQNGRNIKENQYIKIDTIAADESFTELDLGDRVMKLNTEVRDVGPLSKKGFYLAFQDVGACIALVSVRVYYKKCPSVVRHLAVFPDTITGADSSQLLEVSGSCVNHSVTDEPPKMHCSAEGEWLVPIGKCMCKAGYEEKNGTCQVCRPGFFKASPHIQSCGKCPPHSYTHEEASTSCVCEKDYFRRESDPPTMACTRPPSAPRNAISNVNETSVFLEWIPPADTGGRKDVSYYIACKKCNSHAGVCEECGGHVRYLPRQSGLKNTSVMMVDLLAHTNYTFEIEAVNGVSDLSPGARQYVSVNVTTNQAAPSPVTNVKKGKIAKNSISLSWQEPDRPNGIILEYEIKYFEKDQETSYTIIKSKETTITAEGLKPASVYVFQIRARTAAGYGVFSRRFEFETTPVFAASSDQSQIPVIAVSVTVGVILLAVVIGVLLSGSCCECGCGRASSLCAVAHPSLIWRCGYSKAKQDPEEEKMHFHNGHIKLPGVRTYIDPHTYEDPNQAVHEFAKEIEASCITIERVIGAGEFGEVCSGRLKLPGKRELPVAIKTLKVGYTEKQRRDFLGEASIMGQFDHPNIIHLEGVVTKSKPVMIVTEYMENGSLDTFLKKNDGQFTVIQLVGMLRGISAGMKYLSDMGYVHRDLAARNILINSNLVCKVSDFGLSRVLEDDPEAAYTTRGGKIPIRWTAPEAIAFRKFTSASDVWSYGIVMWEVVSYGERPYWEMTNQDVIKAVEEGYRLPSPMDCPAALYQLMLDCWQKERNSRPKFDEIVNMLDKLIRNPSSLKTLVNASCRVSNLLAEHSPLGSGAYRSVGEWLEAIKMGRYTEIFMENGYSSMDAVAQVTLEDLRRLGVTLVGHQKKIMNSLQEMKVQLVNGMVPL

[3] = biological target: Ephrin type-A receptor 7 (Homo sapiens) (UniProt Q15375); conditions: at 1 µM
Sequence of Ephrin type-A receptor 7 (Homo sapiens) (Q15375 28-998 limits assumed): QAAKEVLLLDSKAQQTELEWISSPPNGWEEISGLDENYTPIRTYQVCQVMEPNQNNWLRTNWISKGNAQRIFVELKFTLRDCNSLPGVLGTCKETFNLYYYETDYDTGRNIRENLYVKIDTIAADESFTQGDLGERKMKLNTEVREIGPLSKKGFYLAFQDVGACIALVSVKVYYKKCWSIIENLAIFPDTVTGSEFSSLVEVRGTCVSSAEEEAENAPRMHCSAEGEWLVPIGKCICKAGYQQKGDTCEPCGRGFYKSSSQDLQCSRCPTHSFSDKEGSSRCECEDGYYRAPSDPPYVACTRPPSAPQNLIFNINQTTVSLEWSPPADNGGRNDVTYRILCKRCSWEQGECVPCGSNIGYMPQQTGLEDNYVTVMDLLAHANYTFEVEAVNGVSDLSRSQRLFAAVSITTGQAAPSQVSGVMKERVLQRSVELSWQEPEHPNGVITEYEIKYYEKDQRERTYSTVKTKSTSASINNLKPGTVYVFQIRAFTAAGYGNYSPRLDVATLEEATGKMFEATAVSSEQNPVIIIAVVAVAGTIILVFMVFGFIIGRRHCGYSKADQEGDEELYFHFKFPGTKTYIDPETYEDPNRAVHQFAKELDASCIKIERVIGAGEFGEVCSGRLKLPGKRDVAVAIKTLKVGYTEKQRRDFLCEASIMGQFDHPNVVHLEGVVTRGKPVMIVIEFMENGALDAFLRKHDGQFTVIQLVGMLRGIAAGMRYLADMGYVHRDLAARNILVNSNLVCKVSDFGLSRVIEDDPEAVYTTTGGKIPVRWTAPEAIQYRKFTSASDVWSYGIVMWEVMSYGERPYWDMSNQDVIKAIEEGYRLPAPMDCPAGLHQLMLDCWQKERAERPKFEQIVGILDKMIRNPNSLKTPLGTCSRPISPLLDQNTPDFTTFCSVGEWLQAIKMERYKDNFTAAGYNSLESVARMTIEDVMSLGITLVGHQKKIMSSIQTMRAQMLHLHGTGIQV

[4] = biological target: Ephrin type-A receptor 7 (Homo sapiens) (UniProt Q15375); conditions: at 10 µM
[5] = biological target: T2, Ephrin type-A receptor 8 (Homo sapiens) (UniProt P29322); conditions: at 10 µM
T2 sequence (whole entry): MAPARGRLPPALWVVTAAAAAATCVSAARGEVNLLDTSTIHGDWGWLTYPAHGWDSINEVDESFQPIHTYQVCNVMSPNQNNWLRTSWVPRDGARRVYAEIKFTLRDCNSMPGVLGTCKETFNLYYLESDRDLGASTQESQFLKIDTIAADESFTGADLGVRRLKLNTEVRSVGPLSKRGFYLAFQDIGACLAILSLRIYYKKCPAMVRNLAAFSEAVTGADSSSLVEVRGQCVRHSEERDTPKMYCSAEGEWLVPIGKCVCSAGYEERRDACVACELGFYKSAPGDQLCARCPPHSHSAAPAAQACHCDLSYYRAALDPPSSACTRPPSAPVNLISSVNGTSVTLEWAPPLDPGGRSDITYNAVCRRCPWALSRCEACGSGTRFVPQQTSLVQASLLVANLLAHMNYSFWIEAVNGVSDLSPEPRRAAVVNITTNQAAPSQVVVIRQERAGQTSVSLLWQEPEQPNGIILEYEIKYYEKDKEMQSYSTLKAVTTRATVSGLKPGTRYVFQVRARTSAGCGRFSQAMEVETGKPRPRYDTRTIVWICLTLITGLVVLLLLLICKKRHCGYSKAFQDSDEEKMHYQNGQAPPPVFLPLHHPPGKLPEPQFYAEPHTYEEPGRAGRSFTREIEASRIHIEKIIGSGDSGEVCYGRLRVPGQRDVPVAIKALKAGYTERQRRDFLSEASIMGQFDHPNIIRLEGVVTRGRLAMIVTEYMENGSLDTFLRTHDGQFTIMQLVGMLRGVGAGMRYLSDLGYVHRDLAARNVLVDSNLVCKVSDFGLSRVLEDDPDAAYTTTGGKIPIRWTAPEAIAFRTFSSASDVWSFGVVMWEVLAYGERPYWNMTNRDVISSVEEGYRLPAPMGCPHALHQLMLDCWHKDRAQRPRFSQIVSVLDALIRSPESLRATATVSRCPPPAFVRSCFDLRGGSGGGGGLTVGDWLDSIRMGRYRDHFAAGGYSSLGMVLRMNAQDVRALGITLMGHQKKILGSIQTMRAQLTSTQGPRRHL

[6] = biological target: T3, Ephrin type-B receptor 4 (Homo sapiens) (UniProt P54760); conditions: at 1 µM
T3 sequence (whole entry): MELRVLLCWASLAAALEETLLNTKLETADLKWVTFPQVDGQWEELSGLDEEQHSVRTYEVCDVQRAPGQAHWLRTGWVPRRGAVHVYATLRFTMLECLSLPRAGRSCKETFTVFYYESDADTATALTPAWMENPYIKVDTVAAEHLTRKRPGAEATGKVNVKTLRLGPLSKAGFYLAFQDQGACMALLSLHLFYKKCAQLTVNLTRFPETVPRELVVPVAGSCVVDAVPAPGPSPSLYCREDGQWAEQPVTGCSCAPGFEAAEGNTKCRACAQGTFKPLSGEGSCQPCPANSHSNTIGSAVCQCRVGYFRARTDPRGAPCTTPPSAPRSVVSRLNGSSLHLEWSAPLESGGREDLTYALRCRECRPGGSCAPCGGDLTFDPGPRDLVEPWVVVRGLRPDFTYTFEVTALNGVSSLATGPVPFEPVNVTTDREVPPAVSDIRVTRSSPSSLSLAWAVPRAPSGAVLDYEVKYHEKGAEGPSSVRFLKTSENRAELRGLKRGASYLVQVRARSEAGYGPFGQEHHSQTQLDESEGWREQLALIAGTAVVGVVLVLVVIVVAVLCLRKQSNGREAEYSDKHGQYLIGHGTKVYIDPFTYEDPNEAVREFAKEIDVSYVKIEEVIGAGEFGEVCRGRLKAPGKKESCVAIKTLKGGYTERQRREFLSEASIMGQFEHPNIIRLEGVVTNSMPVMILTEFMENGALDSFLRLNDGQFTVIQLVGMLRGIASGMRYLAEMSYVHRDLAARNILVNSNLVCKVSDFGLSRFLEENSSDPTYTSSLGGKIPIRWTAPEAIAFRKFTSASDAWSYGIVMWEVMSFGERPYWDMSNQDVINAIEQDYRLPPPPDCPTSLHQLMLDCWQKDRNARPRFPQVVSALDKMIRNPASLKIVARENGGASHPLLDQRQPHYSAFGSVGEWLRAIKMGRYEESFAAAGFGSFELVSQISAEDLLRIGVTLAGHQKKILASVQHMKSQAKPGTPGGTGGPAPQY

[7] = biological target: T3, Ephrin type-B receptor 4 (Homo sapiens); conditions: at 10 µM
[8] = biological target: Receptor tyrosine-protein kinase erbB-4 (Homo sapiens) (UniProt Q15303); conditions: at 10 µM
Sequence of Receptor tyrosine-protein kinase erbB-4 (Homo sapiens) (Q15303 whole entry): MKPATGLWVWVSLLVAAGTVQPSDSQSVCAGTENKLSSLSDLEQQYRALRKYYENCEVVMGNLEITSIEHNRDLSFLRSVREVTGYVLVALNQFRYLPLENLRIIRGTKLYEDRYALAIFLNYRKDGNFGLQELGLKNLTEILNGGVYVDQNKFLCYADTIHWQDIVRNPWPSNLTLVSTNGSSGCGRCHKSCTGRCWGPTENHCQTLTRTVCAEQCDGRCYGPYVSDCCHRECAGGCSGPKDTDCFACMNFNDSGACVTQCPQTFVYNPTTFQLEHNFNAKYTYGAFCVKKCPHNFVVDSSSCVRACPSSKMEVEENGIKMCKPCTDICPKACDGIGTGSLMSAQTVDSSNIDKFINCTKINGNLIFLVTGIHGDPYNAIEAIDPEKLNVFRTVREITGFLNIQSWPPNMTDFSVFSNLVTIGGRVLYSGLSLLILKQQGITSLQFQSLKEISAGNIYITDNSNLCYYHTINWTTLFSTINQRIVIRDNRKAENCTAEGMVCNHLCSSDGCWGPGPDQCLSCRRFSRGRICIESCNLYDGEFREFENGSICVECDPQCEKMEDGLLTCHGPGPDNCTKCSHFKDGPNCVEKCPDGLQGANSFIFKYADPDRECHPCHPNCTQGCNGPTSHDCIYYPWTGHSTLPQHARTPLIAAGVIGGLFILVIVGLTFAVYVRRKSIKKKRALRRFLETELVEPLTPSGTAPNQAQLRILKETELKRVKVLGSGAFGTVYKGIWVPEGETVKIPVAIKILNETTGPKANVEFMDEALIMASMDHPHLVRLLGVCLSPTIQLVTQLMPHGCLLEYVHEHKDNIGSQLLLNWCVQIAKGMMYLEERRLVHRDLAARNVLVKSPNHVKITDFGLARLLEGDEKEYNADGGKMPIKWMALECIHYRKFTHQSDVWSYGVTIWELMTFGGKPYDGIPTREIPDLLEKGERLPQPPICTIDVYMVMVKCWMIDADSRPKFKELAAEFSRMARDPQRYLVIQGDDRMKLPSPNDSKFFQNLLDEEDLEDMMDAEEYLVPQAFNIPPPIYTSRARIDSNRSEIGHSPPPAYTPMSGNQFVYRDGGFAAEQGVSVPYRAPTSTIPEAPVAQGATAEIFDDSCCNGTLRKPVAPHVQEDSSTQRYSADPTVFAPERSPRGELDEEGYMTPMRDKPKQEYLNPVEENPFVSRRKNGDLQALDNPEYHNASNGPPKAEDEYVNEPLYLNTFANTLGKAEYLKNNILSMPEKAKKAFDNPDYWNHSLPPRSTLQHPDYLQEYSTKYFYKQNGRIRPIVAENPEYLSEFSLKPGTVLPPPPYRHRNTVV

[9] = biological target: Focal adhesion kinase 1 (Homo sapiens) (UniProt Q05397); conditions: at 1 µM
Sequence of Focal adhesion kinase 1 (Homo sapiens) (Q05397 2-1052 limits assumed): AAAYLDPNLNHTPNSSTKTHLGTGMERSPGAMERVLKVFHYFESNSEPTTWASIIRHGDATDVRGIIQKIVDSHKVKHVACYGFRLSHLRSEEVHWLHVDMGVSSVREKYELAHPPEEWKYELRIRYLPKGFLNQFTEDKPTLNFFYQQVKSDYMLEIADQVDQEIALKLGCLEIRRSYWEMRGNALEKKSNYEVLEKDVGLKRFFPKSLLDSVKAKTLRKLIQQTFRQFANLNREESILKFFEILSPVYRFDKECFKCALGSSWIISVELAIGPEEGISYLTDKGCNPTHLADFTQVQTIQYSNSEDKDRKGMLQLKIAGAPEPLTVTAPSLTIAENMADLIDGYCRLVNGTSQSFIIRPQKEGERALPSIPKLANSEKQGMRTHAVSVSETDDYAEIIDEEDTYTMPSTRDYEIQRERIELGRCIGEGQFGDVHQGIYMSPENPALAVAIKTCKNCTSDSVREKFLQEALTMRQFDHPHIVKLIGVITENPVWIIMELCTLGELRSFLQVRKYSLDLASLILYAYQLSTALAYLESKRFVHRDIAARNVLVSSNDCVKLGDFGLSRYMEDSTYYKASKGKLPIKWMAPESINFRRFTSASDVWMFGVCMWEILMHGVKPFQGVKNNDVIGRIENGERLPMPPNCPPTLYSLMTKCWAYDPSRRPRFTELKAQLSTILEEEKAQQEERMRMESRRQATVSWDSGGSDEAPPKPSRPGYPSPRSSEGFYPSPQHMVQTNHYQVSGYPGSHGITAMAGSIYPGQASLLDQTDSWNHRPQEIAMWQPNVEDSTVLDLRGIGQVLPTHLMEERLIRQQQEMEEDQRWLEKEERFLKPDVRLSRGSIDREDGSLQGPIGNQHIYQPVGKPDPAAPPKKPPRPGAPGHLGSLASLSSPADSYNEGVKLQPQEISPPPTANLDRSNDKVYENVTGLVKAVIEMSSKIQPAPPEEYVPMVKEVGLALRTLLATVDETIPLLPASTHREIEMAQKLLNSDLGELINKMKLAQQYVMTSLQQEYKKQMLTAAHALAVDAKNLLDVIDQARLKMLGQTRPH

Nc1n[nH]c2nc3ccccc3nc12
residual activity [1]: 98%
residual activity [2]: 97%
residual activity [3]: 99%
residual activity [4]: 79%
residual activity [5]: 91%
residual activity [6]: 97%
residual activity [7]: 77%
residual activity [8]: 87%
residual activity [9]: 97%
